The whole screen tested about 52,000 compounds, of which about 1,700 (3.3%) were called active. No stated cut-off is given here; in the data, active means survival mostly below about 52% (no sharp cut-off); inactive means mostly above about 56%. Shown is part of a subset that was picked to be rich in actives.

For 91 molecules, survival results are on record in PubChem BioAssay AID463173 (ICCB-Longwood Screening Facility, Harvard Medical School, 2010).

In the experiment the test system is Wild type. The experiment can be described thus: growth inhibition of S. aureus wild type versus tarO mutant, primary screen, teichoic acid synthesis inhibitors, RN4220, OD600 (AID 463173). The following applies: S. aureus RN4220 wild type/DeltatarO growth, OD600, 18 h, hits give low values, screened at 18.75 µg/mL (by protocol).
For the molecule `CCS(=O)(=O)c1ccc(C(=O)N2CCN(c3nc4c(OC)ccc(C)c4s3)CC2)cc1`, the survival is 91% (inactive). With `CSc1ccc(CCNC(=O)c2csc3c2CCCCC3)cc1`, the survival is 69% (inactive). On to `CCOC(=O)C1CCN(C(=O)CSc2c3c(nc4ccc(Cl)cc24)CCCC3)CC1`, for which the survival is 56% (inactive). `COc1ccc(CNCCNC(=O)c2cccs2)c(OC)c1OC`: the survival was 108% (inactive). As to `CCCCCn1c(C(C)NC(=O)c2ccccc2)nc2ccccc21` (stereo unspecified), the survival is 77% (inactive). With `Cc1ccc(-c2nc3ccccn3c2Nc2c(C)cccc2C)o1`, the survival is -20% (active). Regarding `CCCCN(C(=O)CCn1c(=O)oc2ccccc21)c1ccccc1`, the survival was 71% (inactive). In the case of `CCOc1ccc(NC(=O)c2sc(-n3nc(C)c(CCC(C)C)c3C)nc2C)cc1`, the survival was 123% (inactive). With `Cc1ccccc1Cn1c(CN2CCC(C(=O)NCCc3ccccc3)CC2)cc2ccccc21`, the survival is 110% (inactive).

Consider `COc1ccc(C(=O)NCC(c2ccco2)S(=O)(=O)c2ccc(F)cc2)cc1` (stereo unspecified), for which the survival was 74% (inactive).

With `Cc1nc2c(-c3ccc(F)cc3)c(C)nn2c(C)c1CCC(=O)N1CCN(c2ccccc2)CC1`, the survival was 75% (inactive).

As to `Cc1ccc(-n2ncc3c(Nc4ccc(Oc5ccccc5)cc4)ncnc32)cc1`, the survival is 74% (inactive). The result for `CC1CCN(C(=O)c2cc(-c3ccc(Br)cc3)on2)CC1` reads 78% (inactive).

With `CCOC(=O)c1sc2sc(C(=O)OCC)c(CN(CC)CC)c2c1CN(CC)CC`, the survival was 94% (inactive). On to `Cn1cnc2c(=O)oc3ccc(S(=O)(=O)N4CCN(c5cccc(C(F)(F)F)c5)CC4)cc3c21`, for which the survival was 120% (inactive). Consider `CCCN(C(=O)Cc1nc(-c2ccc(OC)cc2)no1)c1ccccc1C`, for which the survival is 87% (inactive). The result for `CCc1ccc(NC(=O)N2c3ccccc3Sc3ccccc32)cc1` reads 1% (active); that for `O=C(NCCSc1c(-c2ccc(Br)cc2)[nH]c2ccccc12)c1ccc(S(=O)(=O)N2CCOCC2)cc1`, 84% (inactive).

For `CN1CCc2c(sc3nc(=S)[nH]c(N)c23)C1`, the survival is 109% (inactive). In the case of `COc1ccc(Cn2ccnc2SCC(=O)NCc2ccco2)cc1`, the survival was 70% (inactive). `COCCCNC(=O)C1CCN(c2ncnc3c2nc2n3CCCCC2)CC1`: the survival is 89% (inactive).

For `Cc1ccccc1N1CC(c2nc3ccccc3n2CCC2CCCCC2)CC1=O` (stereo unspecified), the survival is 12% (active). Consider `NC(=O)C1CCN(C(=O)CSc2nc(O)cc(=O)[nH]2)CC1`, for which the survival was 97% (inactive). As for `CC(=O)N1CCc2c(sc3c2c(=O)n(-c2cc(Cl)ccc2C)c(=O)n3C)C1`, the survival is 119% (inactive). The result for `COc1cc2[nH]c(=O)n(CCCC(=O)NCc3ccc(Cl)cc3)c(=O)c2cc1OC` reads 90% (inactive); that for `COc1ccccc1NC(=O)c1cn(-c2ccccc2)nc1-c1ccccc1`, 81% (inactive); that for `Fc1ccc(CNc2nc(-c3ccc(Cl)cc3)cc(C(F)(F)F)n2)cc1`, -5% (active). For the molecule `CC(C)(C)OC(=O)N1CCC(c2nnc(SCc3ccccc3F)o2)CC1`, the survival was 73% (inactive).

In the case of `CCCCCn1c(CCNC(=O)c2cccc(C)c2)nc2ccccc21`, the survival is 2% (active). Consider `CC(=O)OC(COc1ccccc1)Cn1cnc2cc(C)c(C)cc21` (stereo unspecified), for which the survival is 125% (inactive). For `COc1ccccc1-c1cc(C(=O)N2CCN(c3ccccc3)CC2)no1`, the survival is -10% (active). With `Cc1ccccc1OCC(=O)NCCN1CCCC1`, the survival is 113% (inactive). For `O=C(CCc1ccccc1)NC1CC(=O)N(c2cccc(F)c2)C1` (stereo unspecified), the survival was 81% (inactive). Turning to `CCN(C(=O)c1cn(-c2ccc(OC)cc2)c(=O)c2ccccc12)c1cccc(Cl)c1`, the survival was 119% (inactive).

Turning to `CN(C(=O)C1=CC(c2ccc3c(c2)OCO3)=NS(=O)(=O)N1C)c1ccccc1`, the survival was 89% (inactive).

For `Cc1cc(OCC(O)CN2CCN(c3cccc(Cl)c3)CC2)ccc1Cl` (stereo unspecified), the survival was 0% (active). As for `COc1ccc(Nc2nc(-c3ccc(C)cc3)nc3ccccc23)c(OC)c1`, the survival is 70% (inactive).

In the case of `CCN(C(=O)CSc1nnc(-c2ccc(Cl)cc2)o1)c1ccccc1`, the survival was 66% (inactive).

Regarding `Cc1cn(C)c(CC(=O)NCc2cccc(Cl)c2)c1C(=O)O`, the survival was -3% (active). On to `CC(=O)Nc1ccc(S(=O)(=O)N2CCN(Cc3ccccc3Cl)CC2)cc1`, for which the survival is 117% (inactive). On to `CCCCSc1nnc2c(n1)OC(c1ccc(C)s1)Nc1ccccc1-2` (stereo unspecified), for which the survival is 56% (inactive). Take `Nc1ncnc2sc3c(c12)CCCC3`: the survival is 109% (inactive). In the case of `Cc1ccc(-n2c(SCC(=O)N3CCc4ccccc43)nc3c([nH]c4ccccc43)c2=O)cc1`, the survival is 120% (inactive). For `COc1ccc(C(CC(=O)Nc2ccc(C(C)=O)cc2)N2Cc3ccccc3C2=O)cc1` (stereo unspecified), the survival is 88% (inactive). The result for `CC1CCc2onc(C(=O)N3CCN(c4cccc(C(F)(F)F)c4)CC3)c2C1` (stereo unspecified) reads 10% (active). In the case of `O=C(NCc1ccccc1Cl)c1nnc(Cc2ccc(Cl)cc2)o1`, the survival is 85% (inactive). As to `CC(=O)c1ccc(OC(=O)c2c(-c3ccccc3Cl)noc2C)cc1`, the survival is 56% (inactive). Under `CCN(C(=O)c1cc2c(=O)oc3ccccc3c2s1)c1cccc(C(F)(F)F)c1` stands 131% (inactive). The result for `COC(=O)c1ccccc1NC(=O)c1ccc(COc2ccccc2Cl)o1` reads 68% (inactive); that for `Cc1ccc(C(=O)Nc2ccc(-c3nc4ccccc4s3)c(O)c2)c(C)c1`, 91% (inactive). In the case of `O=C(Nc1cccc(C(=O)N2CCN(c3ccccc3F)CC2)c1)c1nsc2ccccc12`, the survival was 67% (inactive). Take `CCc1cccc(C)c1NC(=O)c1cc(C)nc2c1c(C)nn2-c1cccc(Cl)c1C`: the survival was 78% (inactive). With `COc1ccccc1C(=O)Nc1ccccc1OCc1cc(=O)n2ccccc2n1`, the survival was 92% (inactive). In the case of `Cc1ccc(S(=O)(=O)CC(=O)N2CCN(c3nc4c(F)cccc4s3)CC2)cc1`, the survival is -6% (active). In the case of `Cc1ccc(C(=O)N2CCN(c3ccccc3F)CC2)cc1NC(=O)c1nsc2ccccc12`, the survival is 87% (inactive). Consider `Cc1cc(C(=O)N2CCN(c3ccccc3)CC2)c2c(C)nn(-c3cccc(F)c3)c2n1`, for which the survival is 63% (inactive). For `CCCCCNC(=O)C(=O)NCC(c1ccc2c(c1)OCO2)N1CCOCC1` (stereo unspecified), the survival was 68% (inactive).

`CC(C)CS(=O)(=O)c1oc(-c2ccc(F)cc2)nc1S(=O)(=O)c1ccccc1`: the survival was 3% (active).

In the case of `O=C(CSc1nc2c([nH]c3ccccc32)c(=O)n1-c1ccccc1)c1ccccc1`, the survival is 73% (inactive). As for `Cc1ccc(C)c(NC(=O)CSc2nnc(CNC(=O)c3ccccc3)n2-c2ccccc2)c1`, the survival is 63% (inactive).

In the case of `COc1ccc(-c2cc(C(=O)N3CCN(c4ccc(F)cc4)CC3)no2)cc1OC`, the survival is 72% (inactive). In the case of `Cc1cc(C)nc(SC2=CS(=O)(=O)c3ccccc32)n1`, the survival was 99% (inactive).

For the molecule `CCc1cccc(NC(=O)c2c(C)oc3nc(C)nc(N4CCCC4)c23)c1`, the survival was 101% (inactive).

Take `CN(C)c1ccc(CNC(=O)c2ccc3nc(CCc4ccccc4)oc3c2)cc1`: the survival is 78% (inactive).

In the case of `CCc1ccccc1NC(=O)c1cc(S(=O)(=O)N2CCC(C)CC2)cn1C`, the survival was 22% (inactive). Under `COc1ccccc1C(=O)CC1(O)C(=O)N(CC(N)=O)c2ccccc21` (stereo unspecified) stands 65% (inactive). The result for `CCOc1ccc(CNC(=O)CCn2nc(C)c3c(C)n(-c4ccccc4)nc3c2=O)cc1` reads 129% (inactive). Turning to `CCOc1cccc2sc(NC(=O)c3ccc(S(=O)(=O)N4CCCc5ccccc54)cc3)nc12`, the survival is 88% (inactive). For the molecule `Cc1ccc(NC(=O)NCC2CCN(Cc3cccc(Cl)c3)CC2)cc1Cl`, the survival was -6% (active). Under `CCc1cccc(NC(=O)CSc2nncn3c2cc2sccc23)c1` stands 73% (inactive).

Turning to `CCc1ccccc1Nc1nn2c(=O)c3ccc(C(=O)NCc4ccc(C)cc4)cc3nc2s1`, the survival was 92% (inactive). Regarding `Cc1ccc(S(=O)(=O)c2nc(-c3cccs3)oc2N2CCC(C)CC2)cc1`, the survival was -10% (active). Under `Cc1ccc(NC(=O)Nc2ccc3nc(N4CCN(C)CC4)cc(C)c3c2)cc1C` stands 73% (inactive).

As to `O=C(Nc1ccc(F)c(Cl)c1)C1CCN(S(=O)(=O)c2ccc3c(c2)CCCN3C(=O)C2CCC2)CC1`, the survival was 67% (inactive). Take `COc1ccc(NS(=O)(=O)c2ccc3c(c2)[C@H]2C=CC[C@H]2[C@@H](c2ccc(C(=O)O)cc2)N3)cc1`: the survival was 68% (inactive). On to `O=C(Nc1ccccc1)c1cccc(N2CCCC2=O)c1`, for which the survival is 110% (inactive).

Consider `COc1cccc(NC(=O)N(Cc2cn(C)c3ccccc23)C2CCCCCC2)c1`, for which the survival is 0% (active).

In the case of `Cc1cc(Nc2ccccc2Cl)n2nc(-c3ccco3)nc2n1`, the survival was 78% (inactive). For `Cc1cc(-c2nc3ccccc3s2)ccc1NC(=O)c1cc(Cl)ccc1Cl`, the survival was 92% (inactive). As for `COc1cc(NC(=O)Nc2nnc(N3CCCCCC3)s2)cc(OC)c1`, the survival was 78% (inactive). Turning to `CC1=NN(C(C#N)c2ccccc2)C(C)(C)C1` (stereo unspecified), the survival was 113% (inactive). The result for `Cc1ccc(NC(=O)Cn2nc(C)n3cccc3c2=O)c(C)c1` reads 95% (inactive); that for `CCCc1cc(=O)oc2cc(C)c3c(-c4ccccc4)c(C)oc3c12`, 0% (active). As for `Cc1ccc(-n2nnc(-c3nc(-c4cccs4)no3)c2N)cc1C`, the survival is 100% (inactive). On to `COc1cccc(COC(=O)c2nn(-c3ccccc3)nc2N)c1`, for which the survival is 24% (inactive). With `CCCn1c(SCC(O)c2ccccc2)nc2ccccc21` (stereo unspecified), the survival is 86% (inactive). For the molecule `COc1ccccc1-c1c(C)nn2c(N3CCN(c4ccc(F)cc4)CC3)cc(C)nc12`, the survival is 88% (inactive). Regarding `COc1ccccc1Nc1c2c(nc3ccc(NC(=O)c4cccc(F)c4)cc13)CCCC2`, the survival is 35% (inactive).

`COCCNC(=S)N1CCC(c2nc(-c3ccc(N(C)C)cc3)no2)CC1`: the survival is 107% (inactive). With `CCC(Oc1ccccc1F)C(=O)Nc1cc(-c2ccccc2)no1` (stereo unspecified), the survival is 66% (inactive). On to `COc1ccc(NC(=O)CSc2nc3ccccc3n2CC(=O)NCc2ccc(F)cc2)cc1`, for which the survival was -6% (active).
